According to PubChem BioAssay (Tox21):
Results filed as inconclusive are left out. Active and inactive are the calls of the source. Unless noted, calls follow the shape of the dose curve; as a rule, active = well fitted curve in the direction sought with a large enough effect in the repeat runs; inconclusive = weak or mixed curves; inactive = no such curve, though single readings can be large; an effect the other way counts as inactive or inconclusive.

Legend:
[1] = qHTS assay to identify aromatase inhibitors - cell viability counter screen (AID 743084);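 also: cells stimulated with testosterone during compound exposure; nearly all actives have a fitted effect of over 55% in size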
[2] = biological target: Aryl hydrocarbon receptor (Homo sapiens) (UniProt P35869); experiment: qHTS assay to identify small molecule that activate the aryl hydrocarbon receptor (AhR) signaling pathway (AID 743085);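 also: HG2L7.5c1 human HepG2 liver cells with stably integrated DRE-driven firefly reporter; series mostly up to about 70 µM; nearly all actives have a fitted effect of over 15% in size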
Aryl hydrocarbon receptor (Homo sapiens), sequence (P35869 whole entry, looked up): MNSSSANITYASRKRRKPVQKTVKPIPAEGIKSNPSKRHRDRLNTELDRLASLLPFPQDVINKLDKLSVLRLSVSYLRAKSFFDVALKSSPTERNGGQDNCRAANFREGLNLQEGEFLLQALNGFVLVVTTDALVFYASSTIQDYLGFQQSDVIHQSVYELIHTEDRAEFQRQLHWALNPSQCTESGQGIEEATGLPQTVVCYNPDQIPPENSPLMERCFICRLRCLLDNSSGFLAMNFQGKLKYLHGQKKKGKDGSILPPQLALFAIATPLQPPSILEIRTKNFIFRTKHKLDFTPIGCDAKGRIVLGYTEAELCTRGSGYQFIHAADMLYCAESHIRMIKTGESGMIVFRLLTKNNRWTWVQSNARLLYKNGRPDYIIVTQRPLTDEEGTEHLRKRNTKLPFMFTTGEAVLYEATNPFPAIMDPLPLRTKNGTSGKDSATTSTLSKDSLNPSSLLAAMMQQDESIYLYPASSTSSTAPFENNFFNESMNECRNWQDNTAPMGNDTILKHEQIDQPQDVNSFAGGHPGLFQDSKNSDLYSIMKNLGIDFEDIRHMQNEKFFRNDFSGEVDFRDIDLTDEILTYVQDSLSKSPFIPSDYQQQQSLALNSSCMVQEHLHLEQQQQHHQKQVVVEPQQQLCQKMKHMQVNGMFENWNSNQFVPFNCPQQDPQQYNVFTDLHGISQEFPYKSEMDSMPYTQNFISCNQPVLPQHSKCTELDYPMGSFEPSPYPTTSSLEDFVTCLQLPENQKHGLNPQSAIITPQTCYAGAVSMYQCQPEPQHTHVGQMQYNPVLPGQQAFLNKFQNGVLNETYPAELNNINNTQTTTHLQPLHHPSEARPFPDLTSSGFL
Outline: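 AhR agonist activity is inferred from enhanced light output of a DRE-controlled firefly luciferase reporter in HepG2 cells, measured with ONE-Glo following 24 h treatment at 37C.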

[3] = qHTS assay to identify small molecule that activate the aryl hydrocarbon receptor (AhR) signaling pathway - cell viability counter screen (AID 743086);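 also: HepG2 liver cells carrying the AhR DRE luciferase reporter; series mostly up to about 70 µM; nearly all actives have a fitted effect of over 45% in size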
Outline: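 Cytotoxicity counter screen: CellTiter-Fluor signal (30 min, 37 C) in 4000 HepG2 cells/well carrying the DRE-luciferase reporter, following 24 h compound exposure at 37 C.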

[4] = biological target: Peroxisome proliferator-activated receptor gamma (Homo sapiens) (UniProt P37231); experiment: qHTS assay to identify small molecule agonists of the peroxisome proliferator-activated receptor gamma (PPARg) signaling pathway (AID 743094; active = well fitted activation curve with a large enough effect in the signal ratio in the repeat runs, not every such curve was filed as active; the % refers to the signal ratio)
Peroxisome proliferator-activated receptor gamma (Homo sapiens), sequence (P37231 whole entry, looked up): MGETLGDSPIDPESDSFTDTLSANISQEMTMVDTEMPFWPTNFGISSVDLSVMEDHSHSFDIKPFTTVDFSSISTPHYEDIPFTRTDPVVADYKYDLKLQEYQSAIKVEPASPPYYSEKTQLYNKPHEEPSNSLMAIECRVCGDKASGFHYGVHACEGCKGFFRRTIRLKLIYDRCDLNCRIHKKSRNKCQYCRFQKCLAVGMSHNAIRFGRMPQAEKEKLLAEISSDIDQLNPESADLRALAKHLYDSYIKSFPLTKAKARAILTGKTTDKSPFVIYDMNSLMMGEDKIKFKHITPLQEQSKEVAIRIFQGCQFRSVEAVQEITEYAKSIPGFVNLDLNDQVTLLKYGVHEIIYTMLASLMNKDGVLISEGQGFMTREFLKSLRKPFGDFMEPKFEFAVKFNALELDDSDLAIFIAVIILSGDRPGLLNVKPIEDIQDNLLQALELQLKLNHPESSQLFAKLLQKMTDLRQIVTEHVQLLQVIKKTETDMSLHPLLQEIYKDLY
Outline: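 Cell-based bla reporter, HEK293H background, PPARg-driven UAS. Pre-incubation 5 h, 37C, 5% CO2. Compound 17 h, 37C. Substrate 1 h RT; fluorescence.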

[5] = biological target: Peroxisome proliferator-activated receptor gamma (Homo sapiens) (UniProt P37231); experiment: qHTS assay to identify small molecule antagonists of the peroxisome proliferator-activated receptor gamma (PPARg) signaling pathway (AID 743191; calls by dose curve; also: series mostly up to about 63 µM; nearly all actives have a fitted effect of over 30% in size)
Outline: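 Beta-lactamase reporter under UAS control in HEK293H PPARg-bla cells; compound treatment 17 h at 37C. Read-out: fluorescence intensity after 1 h room-temperature incubation with LiveBLAzer B/G FRET substrate.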

[6] = qHTS assay to identify small molecule antagonists of the peroxisome proliferator-activated receptor gamma (PPARg) signaling pathway - cell viability counter screen (AID 743194); also: nearly all actives have a fitted effect of over 55% in size
Outline: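 Viability was measured as CellTiter-Glo luminescence in GeneBLAzer PPARg UAS-bla HEK293H cells. These cells had been exposed 17 h at 37 C to compounds together with rosiglitazone at 50 nM final, with the beta-lactamase readout taken in the same wells.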

[7] = qHTS assay for small molecule agonists of the antioxidant response element (ARE) signaling pathway (AID 743202; active = well fitted activation curve with a large enough effect in the signal ratio in the repeat runs, not every such curve was filed as active; the % refers to the signal ratio)
Outline: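 Beta-lactamase reporter activity, read as fluorescence intensity, reflects ARE/Nrf2 pathway induction in HepG2 cells after 16 h compound exposure at 37 C; substrate loading was 2 h at room temperature.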

[8] = qHTS assay for small molecule activators of the heat shock response signaling pathway - cell viability counter screen (AID 743209); also: nearly all actives have a fitted effect of over 50% in size
Outline: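 Same-well multiplex: after 2.5 h room-temperature incubation with LiveBLAzer B/G substrate and fluorescence reading, CellTiter-Glo reagent was added to HSE-bla HeLa cells that had received compound for 5 h at 37 C; luminescence read after 30 min.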

[9] = qHTS assay for small molecule activators of the heat shock response signaling pathway (AID 743210; active = well fitted activation curve with a large enough effect in the signal ratio in the repeat runs, with a control signal flat, not every such curve was filed as active; the % refers to the signal ratio;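 also: HeLa cells with beta-lactamase reporter driven by heat shock elements; series mostly up to about 63 µM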)
Outline: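 Fluorescence from a cleaved B/G FRET substrate (2.5 h, room temp) reports HSE-driven beta-lactamase in HeLa cells treated 5 h at 37 C with DMSO-dissolved compounds.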

[10] = qHTS assay for small molecule agonists of the antioxidant response element (ARE) signaling pathway - cell viability counter screen (AID 743203; calls by dose curve; also: nearly all actives have a fitted effect of over 55% in size)
Outline: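 Measured in the same wells as the beta-lactamase ARE reporter, this read-out is CellTiter-Glo luminescence from HepG2 ARE-bla cells given compounds for 16 hrs.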

Measured: Potency

NC/C=C/C(=O)O
inactive: [1] | [2] | [3] | [4] | [5] | [6] | [7] | [8] | [9]

O=Cc1ccc(F)c(Br)c1
inactive: [1] | [2] | [3] | [4] | [5] | [6] | [7] | [10] | [8] | [9]

CCC1(C)NC(=O)NC1=O (stereo not drawn)
inactive: [1] | [2] | [3] | [4] | [5] | [6] | [7] | [10] | [8]

Cc1ccc([N+](=O)[O-])cc1Cl
inactive: [1] | [2] | [3] | [4] | [5] | [6] | [7] | [10] | [8] | [9]

O=c1[nH]cnc2c1ncn2[C@@H]1O[C@H](CO)[C@@H](O)[C@H]1O
inactive: [1] | [2] | [3] | [4] | [5] | [6] | [7] | [10] | [8] | [9]

C=CCCC=C
inactive: [1] | [2] | [3] | [4] | [5] | [6] | [7] | [8]

C=CC1CO1 (stereo not drawn)
inactive: [1] | [2] | [3] | [4] | [5] | [6] | [7] | [10] | [8] | [9]

C[C@]12C(=O)OC(=O)[C@H]1[C@H]1C=C[C@@H]2C1
inactive: [1] | [2] | [3] | [4] | [5] | [6] | [7] | [8]

COC(C)CCO (stereo not drawn)
inactive: [1] | [2] | [3] | [4] | [5] | [6] | [7] | [10] | [8] | [9]

CC/C=C\CCOC(=O)CCCCC
inactive: [1] | [2] | [3] | [4] | [5] | [6] | [10] | [8] | [9]

O=C1C=CC(=O)O1
inactive: [1] | [2] | [3] | [4] | [5] | [6] | [7] | [10] | [8] | [9]

CC(C)(C)c1ccc(OC(=O)c2ccccc2O)cc1
inactive: [1] | [2] | [3] | [4] | [5] | [6] | [7] | [10] | [8] | [9]

CCOC(=O)C1CC(=O)C(=C(O)C2CC2)C(=O)C1 (stereo not drawn)
inactive: [1] | [2] | [3] | [4] | [5] | [6] | [7] | [10] | [8] | [9]

COc1ccc(S(=O)(=O)Nc2nnc(CC(C)C)s2)cc1
inactive: [1] | [2] | [3] | [4] | [6] | [7] | [10] | [8] | [9]

COC(=O)C(C)O (stereo not drawn)
inactive: [1] | [2] | [3] | [4] | [5] | [7] | [10] | [8] | [9]

COc1ccccc1OCC(O)COC(N)=O (stereo not drawn)
inactive: [1] | [2] | [3] | [4] | [6] | [7] | [10] | [8] | [9]

CC(C)O
inactive: [1] | [2] | [3] | [4] | [5] | [7] | [10]

CCOc1ccc(OCC)c(Cl)c1
inactive: [1] | [2] | [3] | [4] | [5] | [7] | [10] | [8]

CC(C)c1ccccc1
inactive: [1] | [2] | [3] | [4] | [6] | [7] | [10]

Cc1nnc(SCC2=C(C(=O)O)N3C(=O)[C@@H](NC(=O)Cn4cnnn4)[C@H]3SC2)s1
inactive: [1] | [2] | [3] | [4] | [5] | [10] | [9]

COc1cc(N)c(Cl)cc1C(=O)NC1CCN(Cc2ccccc2)CC1
inactive: [1] | [2] | [3] | [4] | [6] | [7] | [10] | [8] | [9]

C[C@@H](N)C(=O)O
inactive: [1] | [2] | [3] | [4] | [5] | [7] | [10] | [8]

CCC(=O)Nc1ccc(O)cc1
inactive: [1] | [2] | [3] | [4] | [5] | [7] | [10] | [9]

Cc1ccc(C=O)s1
inactive: [1] | [2] | [3] | [4] | [6] | [7] | [10]

Cc1ccc(C(C)C)cc1O
inactive: [1] | [2] | [3] | [4] | [6] | [7] | [10] | [8] | [9]

Oc1ccccc1C=NCc1ccccc1
inactive: [1] | [2] | [3] | [4] | [6] | [7] | [10] | [8] | [9]

Cc1c(-c2ccccc2)oc2c(C(=O)OCCN3CCCCC3)cccc2c1=O
inactive: [1] | [2] | [3] | [4] | [5] | [7] | [9]

CCCCCCCCOC(=O)CCCCCCCCC(=O)OCCCCCCCC
inactive: [1] | [2] | [3] | [4] | [5] | [6] | [9]
